Compound activity (PubChem)
RGS8-Gao reg: regulators of human RGS8-Galphao interaction; response (percent of control binding), % at 10 µM; multiplexed bead flow cytometry, RGS8-Galphao binding; actives lie on both sides; AID 1423; 0.34% of 220,000 active; in the data active = response below about 60% or above about 140%; inactive = in between;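 note: Galphao activated as the GDP aluminium fluoride complex binding bead-coupled RGS8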
Target sequence (P09471 whole entry, looked up): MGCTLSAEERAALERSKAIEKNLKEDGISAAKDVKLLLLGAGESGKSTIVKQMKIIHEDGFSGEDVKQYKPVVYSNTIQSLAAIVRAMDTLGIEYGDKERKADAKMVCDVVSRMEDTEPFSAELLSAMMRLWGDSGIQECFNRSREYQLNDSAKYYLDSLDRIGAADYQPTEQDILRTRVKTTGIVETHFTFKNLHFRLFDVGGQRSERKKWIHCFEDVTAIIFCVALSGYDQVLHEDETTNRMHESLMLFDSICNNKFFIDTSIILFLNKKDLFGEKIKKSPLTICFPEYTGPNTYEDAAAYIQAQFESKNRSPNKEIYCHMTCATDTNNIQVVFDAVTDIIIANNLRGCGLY
RGS7-Gao reg: modulates binding of RGS7 to human Galphao; P09471; Multiplexed bead flow cytometry; actives lie on both sides; binding response (% of control), % at 10 µM; 0.35% of 220,000 active; AID 1439; in the data active = binding response below about 49% or above about 150%; inconclusive = no clear call, values can overlap the other calls; inactive = in between;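 note: fluorescent Galphao held in activated GDP-AlF4 state binding bead-coupled RGS7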
RGS4-Gao reg: human RGS4-Galphao interaction regulation; 0.33% of 220,000 active; P09471; binding response (% of control), % at 10 µM; Multiplexed bead flow cytometry, RGS4-Galphao binding; actives lie on both sides; in the data active = binding response below about 49% or above about 150%; inactive = in between;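 note: fluorescent Galphao activated with aluminum fluoride binding bead-coupled RGS4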
RGS16-Gao HTS: regulators of human RGS16-Galphao interaction; bead-based flow cytometry RGS16-Galphao binding, fluorescence; actives lie on both sides; 0.38% of 220,000 active; binding response (% of control), % at 10 µM; AID 1441;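 note: Galphao activated by GDP with aluminum fluoride before binding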
GSH fluor: GSH bead compound fluorescence profile | fluorescence (KMESF) at 10 µM | AID 1776 | 0.25% of 190,000 active | GSH beads flow cytometry, compound fluorescence 488/530 nm; stronger effect = higher value; in the data active = fluorescence above about 89;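 note: glutathione beads carrying GST-tagged Bcl family fusion proteins plus one bare bead set; values are compound well signal with DMSO vehicle wells as background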
Avidin bead fluor: compound fluoresces at 488/530 nm on avidin beads; compound fluorescence 488/530 nm, flow cytometry; stronger effect = higher value; fluorescence (KMESF) at 10 µM; 0.38% of 220,000 active; AID 1775; in the data active = fluorescence above about 47
RGS-Gao: RGS4-Galphao interaction regulator (human); shares compounds with RGS16-Gao HTS; RGS4–Galpha-o binding response, % at 10 µM; 99% of 1,600 active; multiplexed bead flow cytometry, RGS–Galpha-o binding; AID 1504;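 note: fluorescently labeled Galpha-o bound to GDP with aluminium fluoride binding biotinylated RGS beads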
Target sequence (P09471 whole entry, looked up): as above
Target sequence (P49798 whole entry, looked up): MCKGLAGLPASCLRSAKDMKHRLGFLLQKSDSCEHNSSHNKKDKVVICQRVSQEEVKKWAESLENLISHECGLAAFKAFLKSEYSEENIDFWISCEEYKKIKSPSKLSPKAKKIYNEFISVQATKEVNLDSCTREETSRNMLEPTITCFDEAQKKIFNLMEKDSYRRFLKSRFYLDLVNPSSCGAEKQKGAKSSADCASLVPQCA
Biotin-avidin: counter-screen: compounds disrupting biotin binding to avidin beads | shares compounds with RGS16-Gao HTS | streptavidin beads, fluorescein-biotin binding, flow cytometry | inhibition, % at 10 µM | 1,700 tested, under 10 active | AID 1783;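 active = inhibition above 50%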;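 note: median green fluorescence of gated singlet beads compared with DMSO control wells; 0% = DMSO wells and 100% = complete loss of bead fluorescence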
RGS8-Gao confirm: RGS8-Galphao interaction regulation, single point confirmation. shares compounds with RGS16-Gao HTS. bead-based flow cytometry RGS8-Galphao binding, fluorescence; actives lie on both sides. binding response (% of control), % at 10 µM. 3% of 1,700 active; in the data active = binding response below about 72% or above about 130%; inactive = in between;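 note: Galphao activated as GDP AlF4 complex before binding bead RGS8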
RGS7-Gao single: RGS7-Galphao interaction regulation, single point confirmation; 7.8% of 1,700 active; response (percent of control binding), % at 10 µM; bead-based flow cytometry RGS7-Galphao binding; actives lie on both sides; AID 1837; shares compounds with RGS16-Gao HTS; in the data active = response below about 75% or above about 130%; inactive = in between;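 note: fluorescent Galphao activated with GDP and aluminum fluoride binding bead-coupled RGS7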
RGS16-Gao single: confirmation of regulators of human RGS16-Galphao interaction; shares compounds with RGS16-Gao HTS; 4% of 1,700 active; bead-based flow cytometry, RGS16-Galphao binding; actives lie on both sides; response (% of control binding), % at 10 µM; in the data active = response below about 74% or above about 130%; inactive = in between;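 note: Galphao activated as the GDP aluminium fluoride complex binding bead-coupled RGS16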
RGS4-Gao single: RGS4-Galphao interaction regulation, single point confirmation; shares compounds with RGS16-Gao HTS; RGS4-Galphao binding, multiplexed bead flow cytometry; actives lie on both sides; binding response (% of control), % at 10 µM; 4% of 1,700 active; in the data active = binding response below about 74% or above about 130%; inactive = in between
RGS19-Gao conf: confirmation of regulators of human RGS19-Galphao interaction; shares compounds with RGS16-Gao HTS; bead-based flow cytometry RGS19-Galphao binding; actives lie on both sides; response (percent of control binding), % at 10 µM; 5% of 1,700 active; AID 1841; in the data active = response below about 50% or above about 160%; inactive = in between;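 note: 100% = no compound control and 0% = blank background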
Starred values were filed as active, the others as inactive; i = inactive; ? = inconclusive; · = not tested or not shown; [ ] = remark or other dose. Sampled rows, rich in hits. Any-hit rate of the full collection: about 1.2%. Unless noted, the rule behind the calls is not given here.

SMILES	RGS8-Gao reg	RGS7-Gao reg	RGS4-Gao reg	RGS16-Gao HTS	GSH fluor	Avidin bead fluor	Biotin-avidin	RGS8-Gao confirm	RGS7-Gao single	RGS16-Gao single	RGS4-Gao single	RGS19-Gao conf	others
COCC(=O)NC1(c2nnnn2CCOC(=O)Nc2ccc(Cl)cc2)CCCCC1	101	255*[activator]	116	98	23	68*	0	108	115	109	110	106	RGS-Gao=116*
O=C(O)c1cc(NCc2ccc(F)cc2)ccc1N1CCOCC1	101	100	99	107	36	6	·	·	·	·	·	·
Cc1ccc(S(=O)(=O)N(c2nc(NC(C)C)nc(NC(C)C)n2)n2cnnc2)cc1	119	110	113	151	9	4	·	·	·	·	·	·
CCCOc1ccc(C(=O)NCC(c2cccs2)N(C)C)cc1OC (stereo not drawn)	103	104	103	100	9	17	·	·	·	·	·	·
CC(CNS(=O)(=O)c1cc(Cl)ccc1Cl)CN(C)C (stereo not drawn)	99	102	103	106	29	14	·	·	·	·	·	·
OCCSc1nc(-c2ccccc2)nc2c1CCC2	80	89	96	15*	9	8	0	100	95	100	100	109	RGS-Gao=96*
Cc1ccc(NC(=O)Cn2sc3nc(C)cc(C)c3c2=O)c(Cl)c1	67	?	88	16*	·	2	0	65*	88	22*	82	18*	RGS-Gao=88*
COc1ccccc1/C=N/NC(=O)c1ccc(-c2ccccc2)cc1	123	114	117	191*[activator]	13	17	2	95	61*	77	76	61	RGS-Gao=117*
COc1ccc(N2CCN(C(=O)c3cccc4nc(C)oc34)CC2)cc1	15*	19*	22*	13*	15	1	0	100	95	98	96	86
CCN(CC)S(=O)(=O)c1cccc(-c2nnc(SCC(=O)NC)n2CCc2ccccc2)c1	100	246*[activator]	128	111	26	161*	1	101	105	103	102	114	RGS-Gao=128*
CC(NC(=O)Cc1ccc(-c2ccccc2)cc1)c1ccccc1 (stereo not drawn)	106	263*[activator]	152*[activator]	222	24	358*	-2	96	123	93	98	100
O=C(CN1C(=O)CC(c2ccccc2)=Nc2ccccc21)NCc1ccco1	4.7*	1.6*	3.2*	-0.5*	29	-2	-2	102	102	102	102	94
N#Cc1ccc(/C=N/N=C(N)N)cc1	115	179*[activator]	220*[activator]	244*[activator]	35	112*	2	103	101	96	101	63
Clc1cc2cccnc2c2ccccc12	3.0*	-24*	-47*	i	10	-4	-1	98	102	100	102	96
Cc1cc(NC(=O)c2ccccc2)nc(C)n1	150*[activator]	?	174*[activator]	174	·	4	0	104	105	105	104	100
Cc1ccc2nc(C)cc(C(=O)N3CCCC(CO)(Cc4ccccc4C)C3)c2c1 (stereo not drawn)	104	106	102	102	10	11	·	·	·	·	·	·
O=C(/C=C/c1ccc(Br)o1)OCc1ccccc1	·	·	·	·	31	·	2	103	107	110	105	102
O=C1CC(NNc2nc3ccccc3s2)C(=O)N1c1ccccc1 (stereo not drawn)	101	96	98	100	28	24	·	·	·	·	·	·
Cc1cc(C)c(S(=O)(=O)/N=C2/C=C(Sc3ncn[nH]3)C(=O)c3ccccc32)cc1C	60	84	90	-0.4*	22	5	·	·	·	·	·	·	RGS-Gao=90*
O=C(/C=C/c1ccccc1)NNC(=O)C1CC1	·	·	·	·	41	·	0	95	98	93	94	107
Cc1ccsc1C1C(C#N)=C(N)N(N(C)C)C2=C1C(=O)CC(C)(C)C2 (stereo not drawn)	107	102	102	109	19	10	·	·	·	·	·	·
Cc1ccc(-c2sc(C)nc2CC(=O)O)cc1	101	96	100	104	33	15	·	·	·	·	·	·
COc1ccc(C(CCNCc2ccc(N(C)C)cc2)C(C)C)cc1 (stereo not drawn)	108	?	106	109	·	4	·	·	·	·	·	·
Cc1cc(N2CCN(C(c3ccccc3)c3ccccc3)CC2)n2ncnc2n1	·	·	·	·	55	·	0	98	86	91	90	75
CCSC1=N/C(=C\c2ccc3c(c2)OCO3)C(=O)S1	95	93	96	95	12	21	·	·	·	·	·	·
COc1c(/C=N/Nc2ccc(C(=O)O)cc2)c(CCN(C)C(C)=O)cc2c1OCO2	94	?	78	86	·	6	·	·	·	·	·	·
O=C(Nc1ccccc1N1CCCCC1)c1cccs1	102	108	108	106	34	14	·	·	·	·	·	·
CCOC(=O)C(=O)Nc1ccccc1C(N)=O	·	·	·	·	47	·	0	105	108	103	108	56
CN=c1scc(-c2cccs2)n1/N=C/c1ccc(O)c(O)c1O	87	93	90	83	12	4	·	·	·	·	·	·
COc1cccc(NC(=O)Nc2cc(C)ccc2OC)c1	34*	26*	36*	22*	15	2	2	98	95	97	100	103
